# The full list was thinned out, with the strongest signals kept by preference.
# Key:
# Assay in all cases: glycan array binding signal (z-score within array); higher = stronger binding
# Settings in all cases: glycan notation: IUPAC condensed, linker removed
# Gal3S(b1-4)Glc = biological target: Gal3S(b1-4)Glc
# Outline: (§1)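 Glycan array data came from 3228 arrays in the Consortium for Functional Glycomics database, and only arrays with an available protein sequence were kept. Glycan names were put into IUPAC-condensed notation, and columns mapping to the same glycan were averaged. The binding signal is a within-array Z-score, averaged across arrays of one protein sequence run at different concentrations or buffers and across linkers. A negative Z-score can be read as non-binding.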
# [1] = biological target: Gal3S(b1-4)[Fuc(a1-3)]GlcNAc6S
# Outline: as §1
# Gal3S6S(b1-4)GlcNAc6S = biological target: Gal3S6S(b1-4)GlcNAc6S
# Outline: as §1
# Gal6S(b1-3)GlcNAc6S = biological target: Gal6S(b1-3)GlcNAc6S
# Outline: as §1
# GalNAc(a1-3)Gal = biological target: GalNAc(a1-3)Gal
# Outline: as §1
# [2] = biological target: Glc(a1-6)Glc(a1-6)Glc(a1-6)Glc
# Outline: as §1
# [3] = biological target: GlcNAc(a1-4)Gal(b1-4)GlcNAc(b1-3)Gal(b1-4)[Fuc(a1-3)]GlcNAc(b1-3)Gal(b1-4)[Fuc(a1-3)]GlcNAc
# Outline: as §1
# [4] = biological target: GlcNAc(b1-2)Gal(b1-3)GalNAc
# Outline: as §1
# [5] = biological target: GlcNAc(b1-2)[GlcNAc(b1-4)]Man(a1-3)[GlcNAc(b1-4)][GlcNAc(b1-2)[GlcNAc(b1-6)]Man(a1-6)]Man(b1-4)GlcNAc(b1-4)[Fuc(a1-6)]GlcNAc
# Outline: as §1
# [6] = biological target: GlcNAc(b1-2)[GlcNAc(b1-6)]Man(a1-6)[GlcNAc(b1-2)Man(a1-3)]Man(b1-4)GlcNAc(b1-4)[Fuc(a1-6)]GlcNAc
# Outline: as §1
# [7] = biological target: GlcNAc(b1-2)[GlcNAc(b1-6)]Man(a1-6)[GlcNAc(b1-4)][GlcNAc(b1-2)Man(a1-3)]Man(b1-4)GlcNAc(b1-4)GlcNAc
# Outline: as §1
# [8] = biological target: GlcNAc(b1-3)Gal(b1-4)GlcNAc(b1-3)Gal(b1-4)GlcNAc(b1-3)Gal(b1-4)GlcNAc(b1-3)Gal(b1-4)GlcNAc(b1-2)Man(a1-3)[GlcNAc(b1-3)Gal(b1-4)GlcNAc(b1-3)Gal(b1-4)GlcNAc(b1-3)Gal(b1-4)GlcNAc(b1-3)Gal(b1-4)GlcNAc(b1-2)Man(a1-6)]Man(b1-4)GlcNAc(b1-4)[Fuc(a1-6)]GlcNAc
# Outline: as §1
# [9] = biological target: GlcNAc(b1-3)Gal(b1-4)GlcNAc(b1-3)Gal(b1-4)GlcNAc(b1-3)Gal(b1-4)GlcNAc(b1-3)Gal(b1-4)GlcNAc(b1-2)[GlcNAc(b1-3)Gal(b1-4)GlcNAc(b1-3)Gal(b1-4)GlcNAc(b1-3)Gal(b1-4)GlcNAc(b1-3)Gal(b1-4)GlcNAc(b1-6)]Man(a1-6)[GlcNAc(b1-3)Gal(b1-4)GlcNAc(b1-3)Gal(b1-4)GlcNAc(b1-3)Gal(b1-4)GlcNAc(b1-3)Gal(b1-4)GlcNAc(b1-2)Man(a1-3)]Man(b1-4)GlcNAc(b1-4)[Fuc(a1-6)]GlcNAc
# Outline: as §1
# [10] = biological target: GlcNAc(b1-3)Gal(b1-4)GlcNAc(b1-6)[Gal(b1-3)]GalNAc
# Outline: as §1
# Man(b1-4)GlcNAc = biological target: Man(b1-4)GlcNAc
# Outline: as §1
# [11] = biological target: Neu5Ac(a2-3)Gal(b1-3)GlcNAc(b1-3)Gal(b1-4)GlcNAc
# Outline: as §1
# [12] = biological target: Neu5Ac(a2-3)Gal(b1-3)[Fuc(a1-4)]GlcNAc(b1-3)Gal(b1-4)[Fuc(a1-3)]GlcNAc
# Outline: as §1
# [13] = biological target: Neu5Ac(a2-3)Gal(b1-4)GlcNAc(b1-2)Man
# Outline: as §1
# [14] = biological target: Neu5Ac(a2-3)Gal(b1-4)GlcNAc(b1-2)[Neu5Ac(a2-3)Gal(b1-4)GlcNAc(b1-4)]Man(a1-3)[GlcNAc(b1-4)][Neu5Ac(a2-3)Gal(b1-4)GlcNAc(b1-4)Man(a1-6)]Man(b1-4)GlcNAc(b1-4)GlcNAc
# Outline: as §1
# [15] = biological target: Neu5Ac(a2-3)Gal(b1-4)GlcNAc(b1-3)Gal
# Outline: as §1
# [16] = biological target: Neu5Ac(a2-3)Gal(b1-4)GlcNAc(b1-3)Gal(b1-4)GlcNAc(b1-2)Man(a1-3)[Neu5Ac(a2-3)Gal(b1-4)GlcNAc(b1-3)Gal(b1-4)GlcNAc(b1-2)Man(a1-6)]Man(b1-4)GlcNAc(b1-4)GlcNAc
# Outline: as §1
# [17] = biological target: Neu5Ac(a2-3)Gal(b1-4)GlcNAc(b1-3)[Neu5Ac(a2-3)Gal(b1-4)GlcNAc(b1-6)]GalNAc
# Outline: as §1
# [18] = biological target: Neu5Ac(a2-3)[GalNAc(b1-4)]Gal(b1-4)GlcNAc
# Outline: as §1
# [19] = biological target: Neu5Ac(a2-3)[GalNAc(b1-4)]Gal(b1-4)GlcNAc(b1-3)GalNAc
# Outline: as §1
# [20] = biological target: Neu5Ac(a2-6)Gal(b1-4)GlcNAc(b1-2)Man(a1-6)[Gal(b1-4)GlcNAc(b1-2)Man(a1-3)]Man(b1-4)GlcNAc(b1-4)GlcNAc
# Outline: as §1
# [21] = biological target: Neu5Ac(a2-8)Neu5Ac(a2-3)[GalNAc(b1-4)]Gal(b1-4)Glc
# Outline: as §1
# [22] = biological target: Neu5Ac9Ac(a2-6)Gal(b1-4)GlcNAc
# Outline: as §1
# [23] = biological target: Neu5Gc(a2-3)Gal(b1-3)GlcNAc
# Outline: as §1
binder,measurement,setting,value
"Tp0751, 83732 (protein) MSYYHHHHHHLESTSLYKKAGFQHGHVPPRRIPPHDTFGALPTAALPSNARDTAAHPSDTADNTSGSSTTTDPRSHGNAPPAPVGGAAQTHTQPPVQTAMRIALWNRATHGEQGALQHLLAGLWIQTEISPNSGDIHPLLFFDREHAEITFSRASVQEIFLVDSAHTHRKTVSFLTRNTAISSIRRRLEVTFESHEVIHVRAVEDVARLKIGSTSMWDGQYTRYHAGPASAPSP",glycan array binding signal (z-score),Gal3S(b1-4)Glc,5.83
same,glycan array binding signal (z-score),[1],1.94
same,glycan array binding signal (z-score),Gal3S6S(b1-4)GlcNAc6S,2.54
same,glycan array binding signal (z-score),Gal6S(b1-3)GlcNAc6S,2.18
same,glycan array binding signal (z-score),GalNAc(a1-3)Gal,-0.699
same,glycan array binding signal (z-score),[2],1.24
same,glycan array binding signal (z-score),[3],1.63
same,glycan array binding signal (z-score),[4],-0.378
same,glycan array binding signal (z-score),[5],-0.299
same,glycan array binding signal (z-score),[6],0.781
same,glycan array binding signal (z-score),[7],-0.584
same,glycan array binding signal (z-score),[8],-0.326
same,glycan array binding signal (z-score),[9],-0.088
same,glycan array binding signal (z-score),[10],-0.81
same,glycan array binding signal (z-score),Man(b1-4)GlcNAc,-0.599
same,glycan array binding signal (z-score),[11],0.058
same,glycan array binding signal (z-score),[12],0.658
same,glycan array binding signal (z-score),[13],6.75
same,glycan array binding signal (z-score),[14],-0.386
same,glycan array binding signal (z-score),[15],-0.332
same,glycan array binding signal (z-score),[16],0.542
same,glycan array binding signal (z-score),[17],-0.246
same,glycan array binding signal (z-score),[18],-0.76
same,glycan array binding signal (z-score),[19],0.098
same,glycan array binding signal (z-score),[20],-0.478
same,glycan array binding signal (z-score),[21],-0.022
same,glycan array binding signal (z-score),[22],-0.145
same,glycan array binding signal (z-score),[23],0.052

# Reference: the supplement of paper PMC8728848
